aSyn UTR act = Activators via SNCA 5'UTR binding, MLPCN | alpha-synuclein 5'UTR reporter, activators screen | 7.1% of 300,000 active | AID 1814, 2009 | activity score, % (tested at 7.5 µM), hits read low; in the data active means activity score below about -60%
Numbers without * were called inactive. Not all results are given here.

SMILES	aSyn UTR act
Cc1c(Cl)cccc1NC(=O)c1cc(C2CC2)on1	-207*
Cc1ccc(NC(=S)Nc2ccccn2)c(C)c1	-147*
CC(=O)c1ccc(NC(=O)CCOc2cc(C)ccc2C)cc1	-91*
CCCC(=O)Nc1ccc(C(=O)/C=C/c2ccc(SC)cc2)cc1	-70*
Cc1ccc(C(=O)NCC(=O)NC23CC4CC(CC(C4)C2)C3)cc1	-76*
O=C(CSc1ccccn1)c1ccc2c(c1)OCO2	-149*
O=C(Nc1ccc2c(c1)OCO2)C(=O)c1c[nH]c2ccccc12	-72*
Cc1ccc(NC(=S)NNC(=O)c2nn(C)c(C)c2Cl)cc1	-276*
C/C(=C\C(=S)Nc1ccccc1)Nc1ccc2ccccc2c1	-94*
CC(=O)c1ccc(Oc2ncnc3sccc23)cc1	-148*
Nc1nccc(-c2ccc(-n3cnc4ccccc43)cc2)n1	-63*
O=C(NCCCc1ccccc1)c1ccc(Br)o1	-62*
O=[N+]([O-])c1ccc2nc(-c3ccc(Cl)cc3)n(OCc3ccccc3)c2c1	-243*
CC1(C)COC(/C=C/c2ccc([N+](=O)[O-])cc2)=N1	-93*
Cc1ccc(-c2nnc(-c3cccs3)o2)cc1	-93*
O=c1[nH][nH]c(-c2ccccc2O)c1C(C[N+](=O)[O-])c1ccc(Br)cc1 (configuration not stated)	-95*
O=[N+]([O-])c1cc(Cl)ccc1-c1nc(-c2ccncc2)no1	-143*
COc1ccccc1-n1c(C)cc(/C=C2\C(=N)N3N=C(CC(=O)N4CCOCC4)SC3=NC2=O)c1C	-72*
Fc1ccc(COc2cccc3cccnc23)cc1	-141*
O=C(Nc1nc2cc3c(cc2s1)OCO3)C1CC1	-161*
Cc1cc2nn(-c3ccccc3)nc2cc1NC(=O)c1cccs1	-196*
CN(C)CC(CCC(CN(C)C)C(O)(c1ccccc1)c1ccccc1)C(O)(c1ccccc1)c1ccccc1 (configuration not stated)	101
Cc1ccc(NC(=O)Nc2cccc(F)c2)nc1	-176*
Cc1ccc(C(=O)N(C)c2ccc(OCC(=O)N3c4ccc(C)cc4C4CN(C)CCC43)cc2)cc1 (configuration not stated)	-86*
Cc1ccc(SCc2nc3ccccc3[nH]2)cc1	-128*
SMILES	aSyn UTR act
O=C(COc1ccccc1)NC1CCCCCCC1	-67*
CN(C)c1ccc(N=Nc2ccccc2C(=O)OCC(=O)N(C)c2ccccc2)cc1	-83*
O=C(c1ccco1)n1c(=S)nc2ccccn21	-172*
O=C(Nc1ccc(Cc2ccncc2)cc1)C1CCC(N2C(=O)C3C4C=CC(C5CC45)C3C2=O)CC1 (configuration not stated)	-62*
O=C(NCc1cccs1)c1ccc(N2CCCCC2)nc1	-131*
COc1ccccc1CNc1ccc(Br)cn1	-113*
CCCCn1cnc2c(sc3nc4c(cc32)CSC(C)(C)C4)c1=O	-104*
COc1cc(/C=N/NC(=O)c2ccncc2)ccc1OCc1cnc(Cl)s1	-153*
Clc1ccccc1OCc1nnc(-c2ccccc2Br)o1	-173*
COC(=O)c1cccc(NC(=O)Nc2ccc(Cl)c(Cl)c2)c1	-134*
CC(C)n1c(SCC(=O)N2c3ccccc3Sc3ccccc32)nc2c1c(=O)n(C)c(=O)n2C	58
Cc1ccc2nc(-c3ccc(NC(=S)NCCC(C)C)cc3)sc2c1	-192*
CCc1ccc(NC(=O)c2cnn(-c3ccccc3)c2C)cc1	-83*
CC(=O)C1C(=O)c2c(cccc2[N+](=O)[O-])C1=Nc1ccccc1C (configuration not stated)	-73*
COc1ccc(Cl)cc1C(=O)Nc1ccc2c(c1)OCO2	-130*
Cc1ccc(NC(=O)c2cccc(C(=O)OC(C)C)n2)c(Br)c1	-73*
O=C(N/N=C\c1ccc(Cl)s1)c1cccs1	-67*
Cc1ccc(-n2[nH]c(=O)c(-c3ccccn3)c2C)cc1	97
Cc1cccc(-c2cc3nc(-c4ccccc4)cc(=O)n3[nH]2)c1	-103*
Fc1ccc(-c2cn3cc(C(F)(F)F)cc(Cl)c3n2)cc1	-101*
COc1ccc(/C(O)=C/c2nc3ccccc3n(-c3ccccc3)c2=O)cc1	-84*
O=C(C[n+]1cc(-c2ccc(F)cc2)n2c1CCC2)Nc1nc(-c2ccc(F)cc2)cs1	-63*
CCC(=O)Nc1cccc(NC(=S)NC(=O)c2cccc(C)c2)c1	-172*
CSc1ccccc1NC(=O)COc1ccc(Cl)cc1	-62*
COc1ccc(NC(=O)c2ccc3nccnc3c2)cc1	-102*
SMILES	aSyn UTR act
COc1ccc(/C=N/Nc2nncc3ccccc23)cc1	67
CS(=O)(=O)c1nc(-c2ccco2)cc(C(F)(F)F)n1	-76*
Cc1ccc(NC(=O)c2ccccc2NC(=O)c2cccs2)cc1	-80*
CCOc1ccc(/C=N/Nc2cc(C)nc(N3CCOCC3)n2)cc1	-105*
Cc1nc(NC(=O)c2cc3c(s2)CCCCC3)sc1C(=O)N(C)C	-175*
COc1ccc(-c2csc3nc(-c4ccccc4F)oc(=O)c23)cc1	-101*
CC(=O)Nc1cc(-c2ccc(Cl)cc2)[nH]n1	-141*
O=S(=O)([N-]c1nc2ccccc2nc1-[n+]1ccc(-c2ccncc2)cc1)c1ccccc1	-105*
Cc1cccc2cc3c(N)c(C#N)sc3nc12	84
CCOc1ccc(NC(=S)NCCCn2ccnc2)cc1	-77*
Cc1cccc(NCc2nc3ccccc3n2C)c1	-193*
COC(=O)CCC(=O)Oc1ccc(OC(=O)CCC(=O)OC)cc1	-62*
COc1ccc(-n2nc3cc(N)c(Br)cc3n2)cc1	-164*
CCc1ccc(-c2csc(NC(=O)COC(=O)CCc3nc4ccccc4s3)n2)cc1	-109*
COc1cccc(C(=O)Nc2ccc3nc4n(c(=O)c3c2)CCCC4)c1	-76*
Nc1sc(-c2ccccc2)n[n+]1Cc1cccc2cccnc12	53
O=C(Nc1nc2ccccc2[nH]1)c1ccc(Cl)c(S(=O)(=O)N2CCCC2)c1	-148*
CCOC(=O)c1ccc(NC(=O)C2C3CCC(C3)C2C(=O)O)cc1 (configuration not stated)	-62*
C/C(=N\Nc1ncnc2sc(C)c(C)c12)c1ccccn1	105
Cn1c(N)c(C(C[N+](=O)[O-])c2c(F)cccc2Cl)c(=O)n(C)c1=O (configuration not stated)	-66*
COc1cccc(NC(=O)c2oc3ccccc3c2NC(C)=O)c1	-121*
O=C(C1=C(O)C(=O)N(c2ncccn2)C1c1ccc(Cl)c(Cl)c1)c1ccco1 (configuration not stated)	-81*
COc1ccc(-c2c3c(nc4sc(C(=O)Nc5ccccc5)c(N)c24)CCC3)cc1	-128*
COc1ccc(OC)c2nc(-c3ccc4c(c3)OCO4)ccc12	-90*
O=C(Nc1cnn(Cc2ccc(F)cc2)c1)c1noc2c1CCCC2	-105*
SMILES	aSyn UTR act
CCc1ccc(NC(=S)NCc2ccccc2)cc1	-90*
COc1cccc(C(=O)Nc2ccc(C)cc2)c1	-127*
CCOc1ccc(C2CC(c3ccc(CC)cc3)Nc3nc(N)nn32)cc1 (configuration not stated)	-65*
Cc1ccc(C(=O)Nc2ncc([N+](=O)[O-])s2)cc1	69
O=C(CN1C(=O)c2ccccc2S1(=O)=O)c1cccc(Br)c1	84
CCCCOc1ccc(-c2nc(=S)[nH][nH]2)cc1	-65*
COc1ccc(NC(=O)COC(=O)c2c(F)cccc2Cl)cc1OC	-110*
O=C(Nc1ccc(F)cc1)c1nc(S(=O)(=O)Cc2ccccc2)ncc1Cl	67
CN(C)CCCN(C(=O)c1ccc(S(=O)(=O)N2CCc3ccccc3C2)cc1)c1nc2ccc(F)cc2s1	99
